# Target: S100P
# Experiment: pooled miR-30 sensor sort-seq; sequence = guide strand
# Details: shRNA
# Note: reference of the scale not given here.
row,Sequence,sensor-assay potency score (higher = more potent)
1,AAGACGTCTATGATCATGCCCA,0.0811
2,GAACTCACTGAAGTCCACCTGG,-0.698
3,TGGTAGCTCCTTCTCCATCAGC,-1.75
4,TTGCCAACAAACACTTTTGGGA,-0.0452
5,TACATGAGCAGGCTCAGCCTAG,-0.833

# Target: SACS
# Experiment: as above
# Details: shRNA
row,Sequence,sensor-assay potency score (higher = more potent)
1,TTTGAGAGTAAGTCTGTCCGGC,0.448
2,TTTTCTGTGACAACTCATCTGA,0.17
3,TTTCCAACCATCTTCTACCATC,-0.995
4,TTCATAAACAAGTCTTTGCGGG,-0.207
5,TAAAATATCATCTTTTGCCATA,-0.814
6,TTTCTGACAGCTGAACTCCTAC,-0.234
7,ATAACTTTGCAACTCGTCCTTC,0.248
8,TTGACTTTACCAATCTACCATC,-1.12
9,TTTCACAATAACATGTCTCATG,-0.427
10,TTTTAGATTAGTCTGCTGCAGA,-0.586
11,TAGAGTATCAACAACAATGTCA,0.305

# Target: SAMD10
# Experiment: as above
# Details: shRNA
row,Sequence,sensor-assay potency score (higher = more potent)
1,TGCAGGAGCTTGATTGGCCTGC,-1.14
2,TGCTTCTTGAGCCACTTGCAGA,-1.33
3,TATGGTACAGGCCATAGTGGTC,-1.37
4,TAAATAATGATGAAAGTGCTTG,-0.363
5,TTGTGCCACATTTTGTCTCTGG,-0.0935
6,ATAGTGGTCAGAGTACAGCCGG,-1.22
7,TTGTGGGGACAGTGCTTCTTGA,-1.41
8,TAGACGAGGTAGTTGTGGGGAC,-0.47
9,TAGTGGTCAGAGTACAGCCGGC,-1.02
10,ATGCTCTCAGCTGACACCGTGT,-1.22
11,TAAATAAACAGACTCCCTGGGA,-0.205
12,TTACTTCTCATGAATAGAGGGG,0.161

# Target: SAMD3
# Experiment: as above
# Details: shRNA
row,Sequence,sensor-assay potency score (higher = more potent)
1,TAAAACATAGGACTTCGTCCAC,0.0328
2,TAAATCCATCAGAACAGCCTGG,-0.235
3,TGTAACACAGTCGTCCACCTTT,-0.369
4,TTGCTCATCATCTTCTATGGGT,0.349
5,TTCTCCACCAACCAACTGCAGA,-1.35
6,TTAACTTCCAACACAGGTGTGG,0.183
7,TTGTTTCACATTTCTTCTCTGT,0.377
8,TTGAAATCTATGAACTAGCTCT,0.87
9,TTCTGCTCTGCTAACATGCATT,-1.16
10,TTTTTCTCCACCAACCAACTGC,-0.0677
11,TTCAACATGTCTTCATCTGTGT,0.839

# — the OligoGym collection
